Source: PubChem
HCMV antiviral – qHTS Assay for inhibitors of the human cytomegalovirus (HCMV). HFF cells, HCMV-luciferase reporter, 72 h; active compounds read low. activity change, negative = inhibition, % at 57.5 µM. 410,000 compounds, 4.5% hits; in the data active = activity change below about -60%; inconclusive = no clear call, values can overlap the other calls; inactive = above about -39%
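Cell-based, HFFs, 1000 cells/well, 16 h 37C; cpds in DMSO + HCMV-luc, MOI 1 PFU/cell; 72 h 37C; OneGlo luminescence after 5 min RT; norm. to buffer vs Salinomycin 10uM.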
Vaccinia mCherry – qHTS for Stage-Specific Inhibitors of Vaccinia Orthopoxvirus: mCherry Reporter Primary qHTS. Vaccinia virus mCherry reporter infection, fluorescence. Potency, µM (doses to about 36.5 µM), for inactives: at the highest dose activity change, negative = inhibition, hits mostly inhibitors. 310,000 compounds, 0.63% hits. AID 720579, 2013; calls by dose curve; tested in A549 cells; also: potency is read from the fitted curve at half-maximal effect; nearly all actives have a fitted effect of over 35% in size
LmPK inh – qHTS Assay for Inhibitors of Leishmania Mexicana Pyruvate Kinase (LmPK). 290,000 compounds, 0.37% hits. Q27686. Potency, µM (doses to about 57.5 µM), for inactives: top-dose activity change, negative = inhibition, usual class: inhibitors. purified LmPK, Kinase-Glo ATP luminescence, 1 h; also: potency is read from the fitted curve at half-maximal effect
Target sequence (Q27686 whole entry, looked up): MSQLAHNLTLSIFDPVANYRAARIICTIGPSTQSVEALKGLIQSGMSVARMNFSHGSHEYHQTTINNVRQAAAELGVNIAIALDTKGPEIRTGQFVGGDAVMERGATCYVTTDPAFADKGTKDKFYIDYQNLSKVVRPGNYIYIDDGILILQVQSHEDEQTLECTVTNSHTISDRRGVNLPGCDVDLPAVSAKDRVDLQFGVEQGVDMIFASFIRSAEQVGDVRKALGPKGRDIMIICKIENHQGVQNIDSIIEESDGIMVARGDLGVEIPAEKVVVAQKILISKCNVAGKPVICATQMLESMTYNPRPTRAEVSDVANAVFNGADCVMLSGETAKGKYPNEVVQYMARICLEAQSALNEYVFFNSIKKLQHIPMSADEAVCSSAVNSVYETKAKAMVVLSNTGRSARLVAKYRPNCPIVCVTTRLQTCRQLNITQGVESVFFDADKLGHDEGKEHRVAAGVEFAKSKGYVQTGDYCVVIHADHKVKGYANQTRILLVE
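Purified LmPK (0.1 nM) with 0.5 mM PEP and 0.1 mM ADP in imidazole buffer pH 7.2 with MgCl2/KCl, 1 h at room temperature. ATP formed was read by luciferase luminescence and normalized to no-enzyme and uninhibited controls.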
Tb PYK inh – qHTS of Trypanosoma Brucei Inhibitors; pyruvate kinase (Trypanosoma brucei), Q57TT1; TbPYK enzyme, Kinase-Glo Plus ATP luminescence, 45 min; Potency, µM (series often up to 76.8 µM), for inactives: at the top dose activity, negative = inhibition, actives largely listed as inhibitors; 410,000 compounds, 0.12% hits; also: potency is read from the fitted curve at half-maximal effect; nearly all actives have a fitted effect of over 50% in size
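TbPYK + substrate in 50 mM TEA pH 7.2, 100 mM KCl, 10 mM MgCl2, 0.05% BSA, 0.01% Tween-20; cpd pinned; ADP 130 uM final; 45 min RT; Kinase-Glo Plus 10 min; luminescence endpoint.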
Vaccinia Venus – qHTS for Stage-Specific Inhibitors of Vaccinia Orthopoxvirus: Venus Reporter Primary qHTS. Vaccinia virus Venus reporter expression, fluorescence. Potency, µM (doses to about 36.5 µM), without a hit: top-dose activity change, negative = inhibition, actives largely listed as inhibitors. 330,000 compounds, 0.46% hits; calls by dose curve; tested in A549 cells; also: potency is read from the fitted curve at half-maximal effect; nearly all actives have a fitted effect of over 30% in size
Active calls of the source: *; i = inactive; ? = inconclusive; / = no result given; ! = not active in a repeat; [ ] = dose if it differs, or a comment. Hits are enriched below; roughly 5% of the tested compounds scored in any of these assays. Unless noted, calls follow the shape of the dose curve; as a rule, active = well fitted curve in the direction sought with a large enough effect; inconclusive = small, poorly fitted or top-dose-only effect, or another doubt; inactive = no such curve, though single readings can be large; an effect the other way counts as inactive or inconclusive. % is scaled to controls: 0 for no effect and ±100 for the full control effect.

SMILES | HCMV antiviral | Vaccinia mCherry | LmPK inh | Tb PYK inh | Vaccinia Venus
COc1ccc(N/C(N)=N/c2nc(C)cc(C)n2)c(OC)c1 | -67* | -19% | 0% | 1% | -14%
CCOC(=O)C1(Cc2cccc(Cl)c2)CCCN(C(=O)c2cccc(C)n2)C1 (stereo not given) | 1 | -6% | 9% | 2% | -13%
Cc1c(C(=O)c2cccc3ccccc23)c2cccc3c2n1[C@H](CN1CCOCC1)CO3 | -98* | -25% | / | -8% | ?
COc1cc(-c2nc3n(c(=O)c2C#N)CCS3)cc(OC)c1OC | 19 | i | 2% | 2% | -2%
O=C(OCC1OC2C(Oc3nc(=O)ccn32)C1O)c1ccccc1 (stereo not given) | 7 | / | 2% | -1% | /
O=C(NNC(=O)c1cc(-c2ccncc2)nc2ccccc12)c1ccccc1O | -21 | 13µM* | / | 9% | ?
COc1ccc(-c2[nH]ncc2C=O)cc1OC | 2 | i | 8% | -4% | -1%
O=C(CCCN1C(=O)/C(=C/c2ccco2)SC1=S)Nc1cccc(C(=O)O)c1 | -25 | -17% | 6% | -14% | 38%
Cc1nn(-c2ccccc2)c(N2CCCC2)c1/C=N/NC(=O)c1ccccc1O | -19 | -14% | -2% | -6% | -16%
COC(=O)c1sc(N2C(=O)c3oc4ccc(F)cc4c(=O)c3C2c2ccc(C)cc2)nc1C (stereo not given) | / | i | / | / | -6%
Cc1ccc(C(=O)C(OC(=O)CNC(=O)c2ccc(Cl)cc2)c2ccccc2)cc1 (stereo not given) | 50 | / | 1% | / | /
O=C(Nc1nc2c(s1)CCCC2)c1ccc(S(=O)(=O)N2CCCc3ccccc32)cc1 | -85* | i | 1% | -8% | -26%
O=C(COC(=O)c1cc([N+](=O)[O-])ccc1N1CCOCC1)Nc1cc(F)ccc1F | 0 | -27% | / | 0% | -12%
Cc1ccc(NCC(=O)Nc2ccc(F)c(Cl)c2)cc1S(=O)(=O)N1CCOCC1 | -61* | -13% | / | 5% | ?
O=C(CCc1nnc(-c2ccc(-c3ccccc3)cc2)o1)NCCc1ccccn1 | -13 | -7% | 5% | 2% | -9%
Cc1cc(-n2c(C)c3c(C)nnc(C)c3c2C)ccc1N | -62* | 15% | 0% | -1% | 0%
O=C(N=Nc1c(O)[nH]c2ccccc12)c1cccs1 | 250 | i | 16µM* | 0% | -20%
CN1CCN(S(=O)(=O)c2ccc(Sc3nnc(-c4cccs4)n3-c3ccccc3)nc2)CC1 | 27 | 10µM* | 2% | 0% | ?
COc1cccc(N(CC(=O)NCCSCc2ccco2)S(=O)(=O)c2ccccc2)c1 | ? | -16% | 2% | -2% | -20%
COc1ccc(S(=O)(=O)N2CCN(CC(=O)Nc3cc(Cl)ccc3Cl)CC2)cc1 | -71* | -3% | / | 3% | -2%
CC(=O)N(C)c1ccc(NC(=O)Nc2ccccc2C)cc1 | 5 | -6% | ? | -4% | -18%
CCCSc1nnc(-c2cccc(S(=O)(=O)N(C)C)c2)n1-c1cc(OC)ccc1OC | -62* | / | 4% | -5% | /
O=C(CCCN1C(=O)/C(=C\c2ccccc2)SC1=S)Nc1ccc(C(=O)O)cc1 | -31 | i | -2% | -3% | 0%
COCC(=O)N1[C@@H]2Cn3c(ccc(Br)c3=O)[C@H]1[C@@H](C(=O)OC)[C@@H]2CO | -8 | / | / | / | /
C=CCc1cc(Cl)ccc1OCCOCCNC(C)(C)C | -71* | i | -2% | -1% | -19%
CC[n+]1c(/C=C/c2c[nH]c3ccccc23)ccc2cc(C)ccc21 | -99* | i | -1% | -17% | i
Cc1nnc(SCC(=O)Nc2sc3c(c2C(=O)c2ccccc2)CCCC3)s1 | -62* | -7% | 3% | 1% | -3%
COc1ccc(/C=N/Nc2cc(C)nc(NS(=O)(=O)c3ccc(C)cc3)n2)cc1 | -62* | -23% | 2% | -9% | ?
O=[N+]([O-])c1cc(Br)c(Nc2ccccc2)c([N+](=O)[O-])c1 | -85* | / | -5% | 1% | /
